A short description of assay [1]: antimalarial activity against Dd2 strain (AID 2302;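 active = growth inhibition above 50% at the single 2 µM test dose, taken to imply half-maximal potency below 2 µM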;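 note: 0% = DMSO untreated growth and 100% = chloroquine plus artemisinin killed control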). Conditions: P. falciparum Dd2 in RBCs, LDH growth readout, 72 h; at 2 µM; stronger effect = higher value.
The nature of assay [2]: HepG2 cytotoxicity, primary screen, cytotoxicity control for P. falciparum antimalarial project, cell-based, ATP luminescence (AID 2303;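 active = inhibition above 50%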;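 note: 0% = DMSO wells and 100% = digitonin-killed cells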). The conditions noted are these: HepG2 viability, 24-48 h, at 10 µM, stronger effect = higher value.
Assay [3] deals with L-lactate dehydrogenase (Plasmodium falciparum (isolate CDC / Honduras)) (UniProt Q27743). Kind of assay: PfLDH activity inhibition – cell lysate, 3D7 strain, counter-screen for P. falciparum growth inhibition project (AID 2304).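 Note: 0% = vehicle and 100% = reference inhibitor.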 Conditions: P. falciparum 3D7 crude extract, LDH APAD/NBT absorbance; at 2 µM; stronger effect = higher value.
L-lactate dehydrogenase (Plasmodium falciparum (isolate CDC / Honduras)), sequence (Q27743 whole entry, looked up): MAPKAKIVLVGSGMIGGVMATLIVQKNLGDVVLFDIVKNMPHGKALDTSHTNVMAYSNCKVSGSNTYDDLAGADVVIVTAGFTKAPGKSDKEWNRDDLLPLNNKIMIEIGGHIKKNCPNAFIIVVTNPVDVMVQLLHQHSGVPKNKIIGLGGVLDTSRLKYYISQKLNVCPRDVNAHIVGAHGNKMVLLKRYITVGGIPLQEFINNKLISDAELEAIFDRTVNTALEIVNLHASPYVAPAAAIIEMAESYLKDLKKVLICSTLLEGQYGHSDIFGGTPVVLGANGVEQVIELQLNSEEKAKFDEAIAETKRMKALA
A short description of assay [4]: inhibition of 3D7 malaria parasite growth – strain 3D7 (AID 2306).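 Note: 0% = DMSO wells and 100% = chloroquine plus artemisinin control wells.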 Conditions: P. falciparum 3D7 erythrocytic growth, LDH absorbance, 72 h; at 2 µM; stronger effect = higher value.
Assay [5] addresses Calcium-dependent protein kinase 1 (Plasmodium falciparum (isolate 3D7)) (UniProt P62344). Put plainly: PfCDPK1 kinase inhibitors, biochemical, TCAMS library (AID 1159585; cut-off not given, nearly all actives have IC50 up to about 0.98 µM;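 note: inhibitors leave more ATP so luminescence rises with inhibition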). Conditions: recombinant PfCDPK1, Kinase-Glo ATP depletion luminescence. Background: Kinase-Glo measures the ATP left after a reaction by luminescence.
In assay [6] the target is Plasmodium falciparum protein kinase 6 (PK6, PF3D7_1337100) (UniProt Q8IDW1). Put plainly: PfPK6 kinase inhibitors, biochemical, TCAMS library (AID 1159586). Conditions: recombinant PfPK6, Kinase-Glo ATP depletion luminescence.
Plasmodium falciparum protein kinase 6 (PK6, PF3D7_1337100), sequence (Q8IDW1 1-305): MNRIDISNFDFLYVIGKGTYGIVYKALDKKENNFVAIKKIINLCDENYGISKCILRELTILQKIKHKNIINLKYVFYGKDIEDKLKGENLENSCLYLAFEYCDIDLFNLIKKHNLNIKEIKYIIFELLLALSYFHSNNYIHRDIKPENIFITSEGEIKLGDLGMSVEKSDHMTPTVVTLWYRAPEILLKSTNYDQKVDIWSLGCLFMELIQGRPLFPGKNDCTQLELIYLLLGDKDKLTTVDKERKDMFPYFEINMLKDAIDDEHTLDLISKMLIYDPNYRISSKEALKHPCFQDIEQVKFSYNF
Assay [7] addresses Protein kinase 7 (PK7), Plasmodium falciparum 3D7 (PF3D7_0213400) (UniProt Q7YTF7). Kind of assay: inhibition of Plasmodium PK7 catalytic activity – biochemical, TCAMS antimalarial set, Kinase-Glo luminescence (AID 1159587). Conditions: recombinant PfPK7, Kinase-Glo ATP depletion luminescence.
Assay [8] concerns the target Calcium-dependent protein kinase 4 (Plasmodium falciparum (isolate 3D7)) (UniProt Q8IBS5). Kind of assay: PfCDPK4 kinase inhibitors, biochemical, TCAMS library (AID 1159588; cut-off not given, nearly all actives have IC50 up to about 0.91 µM). Conditions: recombinant PfCDPK4, Kinase-Glo ATP depletion luminescence.

A number with no mark means an inactive call. For part of these data: Measured potencies and affinities stand elsewhere. Activity calls are given as the source filed them. Unless noted, the rule behind the calls is not given here.

Calcium-dependent protein kinase 1 (Plasmodium falciparum (isolate 3D7)), sequence (P62344 whole entry, looked up): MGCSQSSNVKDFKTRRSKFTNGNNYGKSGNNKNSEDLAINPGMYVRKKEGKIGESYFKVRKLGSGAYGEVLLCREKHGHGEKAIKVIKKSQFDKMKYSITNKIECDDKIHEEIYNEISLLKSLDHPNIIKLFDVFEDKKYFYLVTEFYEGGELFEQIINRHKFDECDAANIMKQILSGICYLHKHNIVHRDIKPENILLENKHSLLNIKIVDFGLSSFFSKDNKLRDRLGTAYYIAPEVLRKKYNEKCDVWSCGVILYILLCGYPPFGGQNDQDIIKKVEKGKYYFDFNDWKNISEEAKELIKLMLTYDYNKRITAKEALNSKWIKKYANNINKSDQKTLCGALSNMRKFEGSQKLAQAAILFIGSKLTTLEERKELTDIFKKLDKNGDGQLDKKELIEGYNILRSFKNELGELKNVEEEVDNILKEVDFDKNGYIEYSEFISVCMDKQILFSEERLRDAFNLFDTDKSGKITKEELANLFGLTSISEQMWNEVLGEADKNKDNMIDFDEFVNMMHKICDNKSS
Calcium-dependent protein kinase 4 (Plasmodium falciparum (isolate 3D7)), sequence (Q8IBS5 whole entry, looked up): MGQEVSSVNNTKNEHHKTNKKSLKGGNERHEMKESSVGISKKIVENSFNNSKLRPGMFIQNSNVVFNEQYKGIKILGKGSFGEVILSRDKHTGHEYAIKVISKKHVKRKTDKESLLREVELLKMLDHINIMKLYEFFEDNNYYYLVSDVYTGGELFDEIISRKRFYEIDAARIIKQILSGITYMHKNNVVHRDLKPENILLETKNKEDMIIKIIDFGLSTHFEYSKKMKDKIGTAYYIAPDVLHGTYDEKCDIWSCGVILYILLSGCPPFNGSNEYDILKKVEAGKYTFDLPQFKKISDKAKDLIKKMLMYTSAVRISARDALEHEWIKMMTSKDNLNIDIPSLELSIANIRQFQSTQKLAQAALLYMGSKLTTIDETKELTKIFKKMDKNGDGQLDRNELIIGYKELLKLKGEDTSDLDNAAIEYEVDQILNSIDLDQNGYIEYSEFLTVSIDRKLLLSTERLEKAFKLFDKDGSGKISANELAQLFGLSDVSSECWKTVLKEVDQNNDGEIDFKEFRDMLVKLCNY
Protein kinase 7 (PK7), Plasmodium falciparum 3D7 (PF3D7_0213400), sequence (Q7YTF7 1-343): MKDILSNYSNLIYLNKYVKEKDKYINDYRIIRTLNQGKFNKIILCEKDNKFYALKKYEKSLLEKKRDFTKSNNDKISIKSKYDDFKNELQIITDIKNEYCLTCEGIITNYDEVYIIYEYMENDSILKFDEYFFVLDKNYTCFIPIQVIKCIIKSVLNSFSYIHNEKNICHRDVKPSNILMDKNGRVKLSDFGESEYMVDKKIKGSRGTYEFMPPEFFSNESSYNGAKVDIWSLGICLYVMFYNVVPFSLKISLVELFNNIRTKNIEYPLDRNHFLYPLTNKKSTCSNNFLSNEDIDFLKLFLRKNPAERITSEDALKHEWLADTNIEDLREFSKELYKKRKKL

For the compound `CCOc1ccc(-c2nonc2NC(=O)c2cccc(Cl)c2)cc1OCC`, the results for the growth inhibition in assay [1] and in assay [4] were 99% (active) and 100% (active), respectively. The inhibition (in general, the drop in the measured response relative to a control, in per cent) in assay [2] was -5%; in assay [3], -8%. Besides, the outcome in assay [5], in assay [6], in assay [7] and in assay [8] was inactive.
As for `CN1CCN(c2ccc3nc(-c4ccc(Cc5cc(Cl)ccc5OCc5ccccc5)o4)[nH]c3c2)CC1`, the growth inhibition in assay [1] is 79% (active); in assay [4] it was 102% (active). The inhibition in assay [2] is 27%; in assay [3], 2%. Moreover, the outcome in assay [5], in assay [6], in assay [7] and in assay [8] was inactive.
`COc1nc(Nc2cccc(C)c2)nc(OC)n1`: the growth inhibition in assay [1] was -5%; in assay [4], 94% (active). The inhibition was 46% in assay [2] and 1% in assay [3]. Besides, the result in assay [5], in assay [6], in assay [7] and in assay [8] was inactive.
`Cc1ccc(C)c2sc(N(CCCn3ccnc3)C(=O)c3ccco3)nc12`: the results for the growth inhibition in assay [1] and in assay [4] were 63% (active) and 96% (active), respectively. For the same compound, the inhibition was 28% in assay [2] and 0% in assay [3]. Further, the result in assay [5], in assay [6], in assay [7] and in assay [8] was inactive.
As to `CCCC(CNCc1cccc(OC(F)(F)F)c1)CNc1cc(=O)c2ccccc2[nH]1` (stereo not drawn), the growth inhibition in assay [1] is 95% (active); in assay [4], 101% (active). Moreover, the inhibition was -4% in assay [2] and -2% in assay [3]. Besides, the outcome in assay [5], in assay [6], in assay [7] and in assay [8] was inactive.
As to `NC1CCN(c2nc(NCCCc3ccc(O)cc3)nc(NCc3ccccc3-c3ccccc3)n2)CC1`, the growth inhibition in assay [1] is 45%; in assay [4], 102% (active). Moreover, the inhibition in assay [2] was 11%; in assay [3], 4%. Also, the result in assay [5], in assay [6], in assay [7] and in assay [8] was inactive.
Take `COc1ccc(CNc2nccc3ccc(-c4ccc5nccn5c4)cc23)cc1`: the results for the growth inhibition in assay [1] and in assay [4] were 47% and 95% (active), respectively. The inhibition in assay [2] was 17%; in assay [3], -4%. Besides, the outcome in assay [5], in assay [6], in assay [7] and in assay [8] was inactive.
Take `CN1CCN(c2ccnc3ccc(NC(=O)Nc4ccc(-c5ccncc5)c(C#N)c4)cc23)CC1`: the growth inhibition in assay [1] is 99% (active); in assay [4] it was 101% (active). In addition, the results for the inhibition in assay [2] and in assay [3] were 32% and -3%, respectively. Moreover, the result in assay [5], in assay [6], in assay [7] and in assay [8] was inactive.
Consider `CCOc1cc(Cl)c(C(C)NC(=O)c2ccccc2)cc1OCC` (stereo not drawn), for which the values for the growth inhibition in assay [1] and in assay [4] were 49% and 91% (active), respectively. Moreover, the values for the inhibition in assay [2] and in assay [3] were -3% and -1%, respectively. The result in assay [5], in assay [6], in assay [7] and in assay [8] was inactive.
Turning to `CC(CN(C)C)C(=O)Nc1cccc(-c2ccc(-c3nc4ccccc4[nH]3)s2)c1` (stereo not drawn), the growth inhibition in assay [1] was 47%; in assay [4], 100% (active). Besides, the inhibition in assay [2] was 13%; in assay [3], 7%. In addition, the result in assay [5], in assay [6], in assay [7] and in assay [8] was inactive.
With `NCCCCNc1cc(-c2ccnc(Nc3cccc(Cl)c3)n2)ccn1`, the growth inhibition in assay [1] was 91% (active); in assay [4], 94% (active). The inhibition in assay [2] is 46%; in assay [3], 1%. Besides, the result in assay [5], in assay [6], in assay [7] and in assay [8] was inactive.
As for `Cc1cccc(-n2c(=O)c3c4c(sc3n3c(SCCC(C)C)nnc23)CCCC4)c1`, the growth inhibition in assay [1] is 8%; in assay [4], 90% (active). Besides, the inhibition in assay [2] was -2%; in assay [3], -4%. In addition, the outcome in assay [5], in assay [6], in assay [7] and in assay [8] was inactive.
As for `O=C(C=Cc1cccs1)Nc1ccc(-c2nc3ccccc3[nH]2)cc1`, the results for the growth inhibition in assay [1] and in assay [4] were 3% and 83% (active), respectively. Besides, the figures for the inhibition in assay [2] and in assay [3] were -4% and 4%, respectively. The outcome in assay [5], in assay [6], in assay [7] and in assay [8] was inactive.
For `N#Cc1cccc(NC(=O)c2ccc(S(=O)(=O)NCC3CCCN3CC3CCCCC3)cc2)c1` (stereo not drawn), the growth inhibition was 18% in assay [1] and 88% (active) in assay [4]. For the same compound, the inhibition was 25% in assay [2] and 4% in assay [3]. Besides, the result in assay [5], in assay [6], in assay [7] and in assay [8] was inactive.
Consider `CN1CCN(CC(=O)Nc2ccc(-c3ccc(-c4nc5ccc(C(F)(F)F)cc5[nH]4)cc3)cc2)CC1`, for which the growth inhibition is 98% (active) in assay [1] and 101% (active) in assay [4]. In addition, the inhibition in assay [2] is 43%; in assay [3] it was -3%. In addition, the result in assay [5], in assay [6], in assay [7] and in assay [8] was inactive.
As to `COCn1ccc2c3c(N)nc(N)nc3ccc21`, the growth inhibition is 1% in assay [1] and 88% (active) in assay [4]. Further, the figures for the inhibition in assay [2] and in assay [3] were 63% (active) and 6%, respectively. In addition, the outcome in assay [5], in assay [6], in assay [7] and in assay [8] was inactive.
For `CN1CCc2cc(NS(=O)(=O)c3ccc(-c4ccc(Cl)s4)cc3)c(N3CCCCC3)cc2CC1`, the growth inhibition in assay [1] was 29%; in assay [4], 98% (active). The inhibition in assay [2] is 14%; in assay [3] it was 3%. For the same compound, the result in assay [5], in assay [6], in assay [7] and in assay [8] was inactive.
`CCC(=O)N1CCc2cc(Br)cc(S(=O)(=O)N3CC(C)CC(C)C3)c21` (stereo not drawn): the growth inhibition was 84% (active) in assay [1] and 85% (active) in assay [4]. Further, the inhibition is 5% in assay [2] and -3% in assay [3]. Further, the result in assay [5], in assay [6], in assay [7] and in assay [8] was inactive.
With `CCCC(C)Nc1nc(C)cc(N[C@@H](Cc2ccccc2)C(=O)NCCc2ccccc2)n1` (stereo partly drawn), the growth inhibition is 68% (active) in assay [1] and 97% (active) in assay [4]. Further, the results for the inhibition in assay [2] and in assay [3] were 11% and -3%, respectively. For the same compound, the result in assay [5], in assay [6], in assay [7] and in assay [8] was inactive.
On to `COc1ccc(Nc2nccc(N3CCC(NC(=O)C(C)c4ccc(Cl)cc4)CC3)n2)cc1` (stereo not drawn), for which the values for the growth inhibition in assay [1] and in assay [4] were 52% (active) and 94% (active), respectively. Also, the inhibition in assay [2] is 18%; in assay [3], -2%. Further, the result in assay [5], in assay [6], in assay [7] and in assay [8] was inactive.
Turning to `CCOC(=O)c1ccc(OCc2ccc(-c3ccccc3)cc2)cc1`, the values for the growth inhibition in assay [1] and in assay [4] were -1% and 96% (active), respectively. In addition, the inhibition in assay [2] was 18%; in assay [3], 3%. Further, the outcome in assay [5], in assay [6], in assay [7] and in assay [8] was inactive.
